This is an account of results in PubChem BioAssay (NCI).

Among the test systems are SK-MEL-2 melanoma; EKVX NSCLC; SN12C renal; UO-31 renal; TK-10 renal; ACHN renal; CAKI-1 renal; A498 renal; CCRF-CEM leukemia; MOLT-4 leukemia; SR leukemia; OVCAR-8 ovarian; OVCAR-5 ovarian; OVCAR-4 ovarian; SK-OV-3 ovarian; OVCAR-3 ovarian; HS 578T breast; NCI/ADR-RES ovarian; IGROV1 ovarian.
Assay in all cases: NCI-60 one-dose screen, 48 h (100 = growth as untreated, 0 = no growth, -100 = all killed)
Common to all, as to conditions: 10 µM unless noted

The structures appear in SMILES notation. About 83,000 compounds went through this panel and 20% of them were active in at least one assay; those are over-represented in the sample as a whole.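 Cells were grown in 96-well plates and exposed to the test compound at a single concentration for 48 hours; results are reported as percent growth, with values below 10 considered active.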 Unmarked numbers belong to inactive results. Active and inactive are the calls of the source.

With `O=C(O)CCC/C=C\C[C@H]1C=CC(=O)/C1=C/C[C@@H](O)CCc1cccc(C(F)(F)F)c1`, the growth in the test with SK-MEL-2 melanoma is -6.24% (active); in the test with EKVX NSCLC it was 37.9%; in the test with SN12C renal it was -24.7% (active); in the test on UO-31 renal, -88.4% (active); in the test with TK-10 renal it was 11.1%; in the test on ACHN renal, -70.3% (active). Besides, the growth in the test with CAKI-1 renal is 12.6%; in the test on A498 renal, -12% (active); in the test with CCRF-CEM leukemia, 4.1% (active); in the test on MOLT-4 leukemia it was -8.07% (active); with SR leukemia it was -7.7% (active); with OVCAR-8 ovarian, 10.3%. Also, the growth in the test with OVCAR-5 ovarian is 8.7% (active); in the test on OVCAR-4 ovarian it was 32.8%; in the test on SK-OV-3 ovarian it was 44.3%; in the test on OVCAR-3 ovarian, -36.1% (active); with HS 578T breast it was 37.6%; in the test with NCI/ADR-RES ovarian, 5.22% (active).
With `NCCCNc1nc2ccc(Cl)cc2c2c(=O)c3cc(F)ccc3sc12`, the growth is 104% in the test with SK-MEL-2 melanoma; 81.3% in the test with EKVX NSCLC; 71% with SN12C renal; 46.3% in the test with UO-31 renal; 89% in the test with TK-10 renal; 35.4% with ACHN renal. Further, the growth in the test with CAKI-1 renal was 24.4%; in the test with A498 renal, 23.4%; in the test on CCRF-CEM leukemia it was 12.1%; with MOLT-4 leukemia it was 8.78% (active); in the test on SR leukemia it was -27.4% (active); in the test on OVCAR-8 ovarian, 57.3%. Also, the growth with OVCAR-5 ovarian was 83.5%; in the test on OVCAR-4 ovarian it was 11.3%; in the test with IGROV1 ovarian, 52.8%; in the test on OVCAR-3 ovarian, 8.74% (active); in the test on HS 578T breast it was 65.9%; in the test on NCI/ADR-RES ovarian it was 65.9%.
Turning to `COc1cccc(/C=C2\C=C(c3ccccc3)N(Cc3ccccc3)C2=O)c1`, the growth in the test on SK-MEL-2 melanoma was 72.6%; with EKVX NSCLC it was 39.3%; in the test with SN12C renal, 43.6%; with UO-31 renal it was 41.2%; in the test with TK-10 renal it was 88.5%; in the test with ACHN renal, 48%. In addition, the growth in the test on CAKI-1 renal was 55.1%; in the test with A498 renal it was 16%; with CCRF-CEM leukemia it was 62.2%; in the test on MOLT-4 leukemia, 59.1%; in the test on SR leukemia it was 10.9%; in the test with OVCAR-8 ovarian, 68%. The growth with OVCAR-5 ovarian is 92.8%; in the test with OVCAR-4 ovarian, 71.9%; with SK-OV-3 ovarian, 42%; with OVCAR-3 ovarian it was 59.3%; with HS 578T breast, 42%; in the test on NCI/ADR-RES ovarian, 51.3%.
With `O=C(O)c1cn(C2CC2)c2cc(N3CCN(C(=O)Nc4nc(-c5ccccc5)cs4)CC3)c(F)cc2c1=O`, the growth with SK-MEL-2 melanoma is -10.8% (active); with EKVX NSCLC it was 37.5%; with SN12C renal, 4.91% (active); in the test with UO-31 renal, 5.5% (active); in the test on TK-10 renal, 26.3%; with ACHN renal, 25.2%. Further, the growth with CAKI-1 renal is 63.6%; in the test on A498 renal, -0.916% (active); in the test with CCRF-CEM leukemia, 23%; with MOLT-4 leukemia it was 22.9%; in the test with SR leukemia, 4.63% (active); in the test on OVCAR-8 ovarian, 13.8%. Also, the growth in the test on OVCAR-5 ovarian was 50.3%; in the test on OVCAR-4 ovarian it was 62.4%; in the test on SK-OV-3 ovarian, 14.7%; with OVCAR-3 ovarian it was 7.8% (active); in the test on HS 578T breast, 40.6%; with NCI/ADR-RES ovarian it was 76.7%.
Turning to `COc1cc2cc(Oc3ccc(NC(=O)Nc4cccc(C(F)(F)F)c4)cc3)c(C)nc2cc1OCCN1CCOCC1`, the growth is 78.6% in the test with SK-MEL-2 melanoma; 25.4% in the test on EKVX NSCLC; 47.7% in the test with SN12C renal; 51.8% in the test on UO-31 renal; 66.3% in the test on TK-10 renal; 21.4% with ACHN renal. The growth is 56.2% in the test on CAKI-1 renal; 64.2% in the test on A498 renal; 23.9% in the test with CCRF-CEM leukemia; 6.76% (active) in the test on MOLT-4 leukemia; 9.31% (active) with SR leukemia; 25.1% in the test on OVCAR-8 ovarian. In addition, the growth was 109% with OVCAR-5 ovarian; 20.1% in the test on OVCAR-4 ovarian; 57.7% in the test with IGROV1 ovarian; 28.6% in the test with OVCAR-3 ovarian; 86% in the test with HS 578T breast; 45.3% in the test on NCI/ADR-RES ovarian.
With `CCCCC[C@H](O)C/C=C1/C(=O)C=C[C@@H]1C/C=C\CCCC(=O)O`, the growth is 79.6% in the test on SK-MEL-2 melanoma; 100% in the test with EKVX NSCLC; 52.3% with SN12C renal; 81.9% in the test on UO-31 renal; 111% in the test on TK-10 renal; 83.2% with ACHN renal. The growth with CAKI-1 renal was 80.7%; in the test on A498 renal, 109%; with CCRF-CEM leukemia, 14.9%; with MOLT-4 leukemia it was 43.2%; in the test on SR leukemia, 15.8%; with OVCAR-8 ovarian, 33.7%. Moreover, the growth in the test on OVCAR-5 ovarian was 152%; in the test with OVCAR-4 ovarian, 77.8%; in the test on SK-OV-3 ovarian, 118%; in the test with OVCAR-3 ovarian it was 22.2%; in the test on HS 578T breast, 95.6%; with NCI/ADR-RES ovarian it was 54.4%.
As for `COc1cccc(-c2nc(-c3ccc(NC(=O)c4ccccc4)cc3)[nH]c2-c2ccnc(Br)c2)c1`, the growth with SK-MEL-2 melanoma was 29.4%; in the test with EKVX NSCLC, 24.4%; with SN12C renal, 53.8%; with UO-31 renal it was 3.81% (active); with TK-10 renal, 59.5%; with ACHN renal it was 24.8%. Also, the growth was 20.4% in the test with CAKI-1 renal; -28.3% (active) with A498 renal; 21.4% in the test on CCRF-CEM leukemia; 15.1% in the test on MOLT-4 leukemia; -2.71% (active) with SR leukemia; 34% in the test on OVCAR-8 ovarian. The growth was 47.9% in the test with OVCAR-5 ovarian; 6.72% (active) in the test on SK-OV-3 ovarian; 55.1% in the test with IGROV1 ovarian; 40% with OVCAR-3 ovarian; -25.8% (active) in the test with HS 578T breast; 35.5% with NCI/ADR-RES ovarian.
In the case of `O=C(CCN1C(=O)/C(=C/c2ccc(O)cc2)SC1=S)Nc1ccc(Cl)cc1`, the growth in the test on SK-MEL-2 melanoma is 108%; in the test on EKVX NSCLC it was 95.8%; in the test on SN12C renal, 91.7%; in the test on UO-31 renal, 6.22% (active); with TK-10 renal it was 108%; with ACHN renal it was 84%. The growth is 92.5% with CAKI-1 renal; 95% in the test with A498 renal; 46.7% in the test with CCRF-CEM leukemia; 84.7% in the test with MOLT-4 leukemia; 110% in the test with SR leukemia; 97% with OVCAR-8 ovarian. Further, the growth is 95.6% in the test with OVCAR-5 ovarian; 71.8% in the test on SK-OV-3 ovarian; 79.7% in the test with IGROV1 ovarian; 99.4% in the test on OVCAR-3 ovarian; 92.8% with HS 578T breast; 104% in the test on NCI/ADR-RES ovarian.
